Test [1] in a line: NCI Yeast Anticancer Drug Screen. Data for the rad50 strain (AID 155).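 Note: 0% = growth of vehicle-only cultures of the same strain.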 Conditions: S. cerevisiae rad50 strain growth inhibition, hits give high values. Put shortly: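 Cells are treated with compound, grown, and their growth is then scored against vehicle-only cultures of the same repair-deficient yeast strain.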
Test [2] in a line: NCI Yeast Anticancer Drug Screen. Data for the mec2-1 strain (AID 157). The note with it: S. cerevisiae mec2-1 strain, hits give high values. Summed up:
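Test agents were screened against the mec2-1 yeast strain, with defined DNA repair or cell cycle alteration. Growth was scored as inhibition against vehicle-only controls.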

Test [3] can be described thus: NCI Yeast Anticancer Drug Screen. Data for the sgs1 mgt1 strain (AID 161).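 Note: 0% = growth of cultures given vehicle only.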 Conditions: S. cerevisiae sgs1 mgt1 strain, hits give high values. Summed up:
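Test agents were incubated with a DNA-repair-mutant yeast strain. Growth was then read and compared against vehicle-treated controls.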

Test [4] can be described thus: NCI Yeast Anticancer Drug Screen. Data for the cln2 rad14 strain (AID 165).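 Note: 0% = growth equal to vehicle treated cultures.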 Conditions: S. cerevisiae cln2 rad14 strain, hits give high values. Put shortly:
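Growth of compound-exposed yeast (cln2 rad14 genotype) measured and expressed as inhibition relative to vehicle.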

A short description of test [5]: NCI Yeast Anticancer Drug Screen. Data for the bub3 strain (AID 167). The note with it: S. cerevisiae bub3 mutant strain, hits give high values. Put shortly:
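Part of a panel of yeast mutants defective in DNA damage repair or cell cycle regulation. Each strain is grown with compound, and inhibition is calculated relative to solvent-treated cultures.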

Test [6] in a line: NCI Yeast Anticancer Drug Screen. Data for the mlh1 rad18 strain (AID 175). Conditions: S. cerevisiae mlh1 rad18 strain growth inhibition, hits give high values. Put shortly:
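In this whole-cell yeast screen, a strain with altered DNA damage repair is challenged with compound, and its growth is measured against matched vehicle-treated controls.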

Where [7] appears, read: at 5.0 µM (retest, dose inferred, filed as 0.5).
[8] abbreviates: at 50.0 µM (retest, dose inferred, filed as 5.0).

Structures are written as SMILES. This is part of a sample that, as a whole, favours compounds with a hit. Of some 79,000 tested, about 15% had one in any assay. Values without a mark were called inactive. Active and inactive are the calls of the source. Cut-off read from the data, not from the text of the source: active = growth inhibition above about 70%; inactive = the rest.

Consider `CCOC(=O)c1c(SCC#N)n(-c2ccccc2)c(=S)n(-c2ccccc2)c1=O`, for which the growth inhibition in test [1] (setting [7]) is 12%; in test [1] (setting [8]) it was 35%; in test [1] (at 50.0 µM) it was 80% (active); in test [2] (setting [7]), -7%; in test [2] (setting [8]), 39%; in test [2] (at 50.0 µM) it was 81.2% (active). In addition, the growth inhibition in test [3] (setting [7]) is -8%; in test [3] (setting [8]) it was 48%; in test [3] (at 50.0 µM), 75.3% (active); in test [4] (setting [7]), -6%; in test [4] (setting [8]), 77% (active); in test [4] (at 50.0 µM) it was 78% (active). Further, the growth inhibition in test [5] (setting [7]) is 1%; in test [5] (setting [8]) it was 85% (active); in test [5] (at 50.0 µM) it was 88.5% (active); in test [6] (setting [7]), -11%; in test [6] (setting [8]) it was 81% (active); in test [6] (at 50.0 µM), 75.2% (active).

Consider `O=C(O)c1cc2c(cc1CC(Cc1ccc3c(c1)CCCC3)C(=O)O)CCCC2` (configuration not stated), for which the growth inhibition in test [1] (setting [7]) was 20%; in test [1] (setting [8]), 95% (active); in test [1] (at 50.0 µM), 86.3% (active); in test [2] (setting [7]), 16%; in test [2] (setting [8]), 98% (active); in test [2] (at 50.0 µM) it was 73.3% (active). Also, the growth inhibition in test [3] (setting [7]) is 19%; in test [3] (setting [8]), 98% (active); in test [3] (at 50.0 µM) it was 70.2% (active); in test [4] (setting [7]) it was 9%; in test [4] (setting [8]) it was 96% (active); in test [4] (at 50.0 µM) it was 74.4% (active). For the same compound, the growth inhibition in test [5] (setting [7]) is 7%; in test [5] (setting [8]), 98% (active); in test [5] (at 50.0 µM) it was 76.2% (active); in test [6] (setting [7]), 8%; in test [6] (setting [8]), 96% (active); in test [6] (at 50.0 µM) it was 82.5% (active).

`CO[C@H]1C[C@@H]2CC[C@@H](C)[C@@](O)(O2)C(=O)C(=O)N2CCCC[C@H]2C(=O)O[C@H]([C@H](C)C[C@@H]2CC[C@@H](OC(=O)C(C)(CO)CO)[C@H](OC)C2)CC(=O)[C@H](C)/C=C(\C)[C@@H](O)[C@@H](OC)C(=O)[C@H](C)C[C@H](C)/C=C/C=C/C=C/1C`: the growth inhibition in test [1] (setting [7]) was 98% (active); in test [1] (setting [8]), 97% (active); in test [1] (at 50.0 µM) it was 82.5% (active); in test [2] (setting [7]), 99% (active); in test [2] (setting [8]), 98% (active); in test [2] (at 50.0 µM), 86.8% (active). Further, the growth inhibition in test [3] (setting [7]) was 98% (active); in test [3] (setting [8]), 98% (active); in test [3] (at 50.0 µM) it was 87.3% (active); in test [4] (setting [7]), 93% (active); in test [4] (setting [8]) it was 88% (active); in test [4] (at 50.0 µM) it was 88% (active). In addition, the growth inhibition in test [5] (setting [7]) was 97% (active); in test [5] (setting [8]) it was 96% (active); in test [5] (at 50.0 µM) it was 89.5% (active); in test [6] (setting [7]), 98% (active); in test [6] (setting [8]), 97% (active); in test [6] (at 50.0 µM), 89.5% (active).

Take `CCCCCCCCC[n+]1cccc(C(=O)c2ccccc2)c1`: the growth inhibition in test [1] (setting [7]) was -1%; in test [1] (setting [8]) it was 53%; in test [1] (at 50.0 µM) it was 51.6%; in test [2] (setting [7]), 4%; in test [2] (setting [8]), 56%; in test [2] (at 50.0 µM) it was 24.8%. In addition, the growth inhibition in test [3] (setting [7]) is -165%; in test [3] (setting [8]), 77% (active); in test [3] (at 50.0 µM), 72.7% (active); in test [4] (setting [7]) it was -4%; in test [4] (setting [8]), 42%; in test [4] (at 50.0 µM), 3.95%. Further, the growth inhibition in test [5] (setting [7]) was 0%; in test [5] (setting [8]), 70% (active); in test [5] (at 50.0 µM), 82.5% (active); in test [6] (setting [7]), 36%; in test [6] (setting [8]) it was 78% (active); in test [6] (at 50.0 µM), 72.7% (active).

With `CC(=O)N(C1=C(Cl)C(=O)c2ccccc2C1=O)c1ccc([N+](=O)[O-])cc1`, the growth inhibition was 98% (active) in test [1] (setting [7]); 98% (active) in test [1] (setting [8]); 99.2% (active) in test [1] (at 50.0 µM); 99% (active) in test [2] (setting [7]); 99% (active) in test [2] (setting [8]); 99.2% (active) in test [2] (at 50.0 µM). The growth inhibition was 98% (active) in test [3] (setting [7]); 100% (active) in test [3] (setting [8]); 99.5% (active) in test [3] (at 50.0 µM); 96% (active) in test [4] (setting [7]); 97% (active) in test [4] (setting [8]); 99.5% (active) in test [4] (at 50.0 µM). In addition, the growth inhibition is 99% (active) in test [5] (setting [7]); 98% (active) in test [5] (setting [8]); 98.6% (active) in test [5] (at 50.0 µM); 98% (active) in test [6] (setting [7]); 99% (active) in test [6] (setting [8]); 99% (active) in test [6] (at 50.0 µM).

As for `O=C1c2ccc(O)c(O)c2C(=O)c2cccc(O)c21`, the growth inhibition is 68% in test [1] (setting [7]); 72% (active) in test [1] (setting [8]); 28.1% in test [1] (at 50.0 µM); 30% in test [2] (setting [7]); 49% in test [2] (setting [8]); 3.9% in test [2] (at 50.0 µM). Besides, the growth inhibition in test [3] (setting [7]) is 83% (active); in test [3] (setting [8]), 84% (active); in test [3] (at 50.0 µM) it was 36.6%; in test [4] (setting [7]), 34%; in test [4] (setting [8]) it was 46%; in test [4] (at 50.0 µM), 22.7%. The growth inhibition in test [5] (setting [7]) was 91% (active); in test [5] (setting [8]) it was 93% (active); in test [5] (at 50.0 µM), 18.4%; in test [6] (setting [7]), 83% (active); in test [6] (setting [8]), 88% (active); in test [6] (at 50.0 µM) it was 26.3%.

With `N#CC1(C#N)C2C=CC(c3coc4cccc2c34)C1(C#N)C#N` (configuration not stated), the growth inhibition in test [1] (setting [7]) is 29%; in test [1] (setting [8]), 37%; in test [1] (at 50.0 µM), 35.6%; in test [2] (setting [7]) it was 17%; in test [2] (setting [8]), 27%; in test [2] (at 50.0 µM), 35.9%. In addition, the growth inhibition in test [3] (setting [7]) is 32%; in test [3] (setting [8]) it was 37%; in test [3] (at 50.0 µM), 75% (active); in test [4] (setting [7]) it was 19%; in test [4] (setting [8]), 27%; in test [4] (at 50.0 µM), 19.2%. Moreover, the growth inhibition in test [5] (setting [7]) is 22%; in test [5] (setting [8]) it was 47%; in test [5] (at 50.0 µM), 58.2%; in test [6] (setting [7]), 26%; in test [6] (setting [8]) it was 47%; in test [6] (at 50.0 µM) it was 57.9%.

Consider `CC1=C(C)C(=O)C(CNCc2ccccc2)=[C-]C1=O.[Co].[c-]1[c-][c-][cH-][c-]1`, for which the growth inhibition in test [1] (setting [7]) was 6%; in test [1] (setting [8]), -13%; in test [1] (at 50.0 µM), 45.8%; in test [2] (setting [7]) it was -3%; in test [2] (setting [8]), 26%; in test [2] (at 50.0 µM), 35.6%. The growth inhibition in test [3] (setting [7]) is 5%; in test [3] (setting [8]) it was 19%; in test [3] (at 50.0 µM), 44.8%; in test [4] (setting [7]), 7%; in test [4] (setting [8]) it was 10%; in test [4] (at 50.0 µM), 51.1%. The growth inhibition is 11% in test [5] (setting [7]); 15% in test [5] (setting [8]); 19.1% in test [5] (at 50.0 µM); 6% in test [6] (setting [7]); 3% in test [6] (setting [8]); 32.3% in test [6] (at 50.0 µM).

With `N#CC=Cc1ccc([N+](=O)[O-])s1` (mixture of isomers), the growth inhibition is 41% in test [1] (setting [7]); 99% (active) in test [1] (setting [8]); 89.8% (active) in test [1] (at 50.0 µM); 39% in test [2] (setting [7]); 98% (active) in test [2] (setting [8]); 90.8% (active) in test [2] (at 50.0 µM). The growth inhibition in test [3] (setting [7]) is 59%; in test [3] (setting [8]), 99% (active); in test [3] (at 50.0 µM) it was 90.8% (active); in test [4] (setting [7]) it was 32%; in test [4] (setting [8]) it was 99% (active); in test [4] (at 50.0 µM) it was 90.8% (active). Besides, the growth inhibition in test [5] (setting [7]) was 70% (active); in test [5] (setting [8]), 99% (active); in test [5] (at 50.0 µM) it was 88.5% (active); in test [6] (setting [7]) it was 50%; in test [6] (setting [8]) it was 98% (active); in test [6] (at 50.0 µM) it was 91.1% (active).

(Values after PubChem BioAssay (NCI).)
